The values below come from PubChem BioAssay (NCI).

Assay [1] can be described thus: NCI Yeast Anticancer Drug Screen. Data for the rad50 strain (AID 155).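 Note: 0% = growth of vehicle-only cultures of the same strain.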 The conditions noted are these: S. cerevisiae rad50 strain growth inhibition, hits give high values. In outline:
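Relative growth inhibition (compound vs vehicle) was measured in yeast with a defined repair-gene alteration.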

Assay [2] is described as follows: NCI Yeast Anticancer Drug Screen. Data for the mec2-1 strain (AID 157). The conditions noted are these: S. cerevisiae mec2-1 strain, hits give high values. In outline: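 Vehicle-treated cultures served as reference for growth inhibition of compound-exposed mec2-1 yeast.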
Assay [3] is described as follows: NCI Yeast Anticancer Drug Screen. Data for the sgs1 mgt1 strain (AID 161).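 Note: 0% = growth of cultures given vehicle only.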 The conditions noted are these: S. cerevisiae sgs1 mgt1 strain, hits give high values. In outline:
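Genetically altered yeast, compound exposure, growth inhibition relative to vehicle.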

Assay [4] in a line: NCI Yeast Anticancer Drug Screen. Data for the cln2 rad14 strain (AID 165).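 Note: 0% = growth equal to vehicle treated cultures.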 The conditions noted are these: S. cerevisiae cln2 rad14 strain, hits give high values. In a few lines:
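Each compound was tested on cln2 rad14 yeast. Inhibition of growth was calculated against vehicle-exposed controls.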

Assay [5] in a line: NCI Yeast Anticancer Drug Screen. Data for the bub3 strain (AID 167). Conditions: S. cerevisiae bub3 mutant strain, hits give high values. In a few lines: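 Screening used yeast with an engineered genetic alteration affecting cell cycle control. Compound-exposed cultures were compared with vehicle cultures, and reduced growth was taken as inhibition.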
A short description of assay [6]: NCI Yeast Anticancer Drug Screen. Data for the mlh1 rad18 strain (AID 175). The conditions noted are these: S. cerevisiae mlh1 rad18 strain growth inhibition, hits give high values. In outline: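 Vehicle-treated cultures served as the reference for growth inhibition in a yeast strain carrying DNA damage repair alterations exposed to each compound.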
Setting [7] is: at 5.0 µM (retest, dose inferred, filed as 0.5).
Setting [8] is: at 50.0 µM (retest, dose inferred, filed as 5.0).

This is part of a sample that, as a whole, favours compounds with a hit. Of some 79,000 tested, about 15% had one in any assay. Values without a mark were called inactive. Activity calls are given as the source filed them. Cut-off read from the data, not from the text of the source: active = growth inhibition above about 70%; inactive = the rest.

`COc1cc(C(c2cc3c(cc2O)OCO3)N2CCCCC2)cc(OC)c1OC` (stereo not given): the growth inhibition was -4% in assay [1] (setting [7]); 13% in assay [1] (setting [8]); 25% in assay [1] (at 50.0 µM); 0% in assay [2] (setting [7]); 20% in assay [2] (setting [8]); 34.6% in assay [2] (at 50.0 µM). The growth inhibition in assay [3] (setting [7]) was -5%; in assay [3] (setting [8]), -33%; in assay [3] (at 50.0 µM) it was 21.8%; in assay [4] (setting [7]), -6%; in assay [4] (setting [8]) it was -3%; in assay [4] (at 50.0 µM), 67.5%. Besides, the growth inhibition in assay [5] (setting [7]) is -1%; in assay [5] (setting [8]), 4%; in assay [5] (at 50.0 µM), 31.6%; in assay [6] (setting [7]), -6%; in assay [6] (setting [8]), 6%; in assay [6] (at 50.0 µM), 62.6%.
On to `NC(=S)N/N=C1/C(=O)c2cccc3cccc1c23`, for which the growth inhibition is 10% in assay [1] (setting [7]); 96% (active) in assay [1] (setting [8]); 91.8% (active) in assay [1] (at 50.0 µM); -2% in assay [2] (setting [7]); 78% (active) in assay [2] (setting [8]); 0.1% in assay [2] (at 50.0 µM). For the same compound, the growth inhibition in assay [3] (setting [7]) was 1%; in assay [3] (setting [8]) it was 80% (active); in assay [3] (at 50.0 µM), 66.7%; in assay [4] (setting [7]) it was -9%; in assay [4] (setting [8]) it was 65%; in assay [4] (at 50.0 µM), -26.7%. In addition, the growth inhibition is 9% in assay [5] (setting [7]); 65% in assay [5] (setting [8]); 7.65% in assay [5] (at 50.0 µM); 6% in assay [6] (setting [7]); 90% (active) in assay [6] (setting [8]); 70.5% (active) in assay [6] (at 50.0 µM).
As for `O=C(c1cccc(Cl)c1)c1ccc2ccccc2c1C(=O)O`, the growth inhibition in assay [1] (setting [7]) is 10%; in assay [1] (setting [8]), 1%; in assay [1] (at 50.0 µM), 12.3%; in assay [2] (setting [7]), -8%; in assay [2] (setting [8]), 0%; in assay [2] (at 50.0 µM), 45.9%. The growth inhibition in assay [3] (setting [7]) is -1%; in assay [3] (setting [8]), 1%; in assay [3] (at 50.0 µM) it was 0.7%; in assay [4] (setting [7]), -3%; in assay [4] (setting [8]), -1%; in assay [4] (at 50.0 µM) it was 5.6%. The growth inhibition in assay [5] (setting [7]) was -6%; in assay [5] (setting [8]), 1%; in assay [5] (at 50.0 µM), -1.5%; in assay [6] (setting [7]), -6%; in assay [6] (setting [8]), 5%; in assay [6] (at 50.0 µM), 5.75%.
On to `Cc1cc(I)cc(I)c1O`, for which the growth inhibition in assay [1] (setting [7]) was 8%; in assay [1] (setting [8]), 55%; in assay [1] (at 50.0 µM) it was 75.5% (active); in assay [2] (setting [7]), 2%; in assay [2] (setting [8]), 34%; in assay [2] (at 50.0 µM), 80.7% (active). The growth inhibition was 7% in assay [3] (setting [7]); 33% in assay [3] (setting [8]); 55.3% in assay [3] (at 50.0 µM); 4% in assay [4] (setting [7]); 4% in assay [4] (setting [8]); -7.85% in assay [4] (at 50.0 µM). Further, the growth inhibition was 1% in assay [5] (setting [7]); 33% in assay [5] (setting [8]); 67.3% in assay [5] (at 50.0 µM); 10% in assay [6] (setting [7]); 62% in assay [6] (setting [8]); 86.3% (active) in assay [6] (at 50.0 µM).
With `O=C(Nc1ccccc1)Oc1c(Cl)c(Cl)c(Cl)c(Cl)c1Cl`, the growth inhibition is 19% in assay [1] (setting [7]); 98% (active) in assay [1] (setting [8]); 58.4% in assay [1] (at 50.0 µM); 13% in assay [2] (setting [7]); 99% (active) in assay [2] (setting [8]); 45.8% in assay [2] (at 50.0 µM). In addition, the growth inhibition in assay [3] (setting [7]) was 26%; in assay [3] (setting [8]), 99% (active); in assay [3] (at 50.0 µM), 55.7%; in assay [4] (setting [7]), 3%; in assay [4] (setting [8]) it was 99% (active); in assay [4] (at 50.0 µM) it was -20.8%. In addition, the growth inhibition is -2% in assay [5] (setting [7]); 99% (active) in assay [5] (setting [8]); 54.4% in assay [5] (at 50.0 µM); 6% in assay [6] (setting [7]); 98% (active) in assay [6] (setting [8]); 68.7% in assay [6] (at 50.0 µM).
`Cc1c(S(C)=O)[n+](=O)c2ccccc2n1[O-]` (stereo not given): the growth inhibition in assay [1] (setting [7]) is 13%; in assay [1] (setting [8]), 85% (active); in assay [1] (at 50.0 µM) it was 32.9%; in assay [2] (setting [7]), 0%; in assay [2] (setting [8]), 93% (active); in assay [2] (at 50.0 µM), 33.7%. Moreover, the growth inhibition is 8% in assay [3] (setting [7]); 92% (active) in assay [3] (setting [8]); 35.9% in assay [3] (at 50.0 µM); 2% in assay [4] (setting [7]); 40% in assay [4] (setting [8]); 7.75% in assay [4] (at 50.0 µM). The growth inhibition in assay [5] (setting [7]) was -2%; in assay [5] (setting [8]), 89% (active); in assay [5] (at 50.0 µM) it was -5.5%; in assay [6] (setting [7]), 18%; in assay [6] (setting [8]), 96% (active); in assay [6] (at 50.0 µM) it was 58.6%.
For the compound `CC(=O)c1cc(-c2ccc(C)cc2)nc2c(C)cc(C)cc12`, the growth inhibition in assay [1] (setting [7]) was 5%; in assay [1] (setting [8]), 15%; in assay [1] (at 50.0 µM), 32.9%; in assay [2] (setting [7]) it was 5%; in assay [2] (setting [8]), 33%; in assay [2] (at 50.0 µM), 60.5%. The growth inhibition in assay [3] (setting [7]) was 6%; in assay [3] (setting [8]) it was 32%; in assay [3] (at 50.0 µM) it was -9.2%; in assay [4] (setting [7]), 1%; in assay [4] (setting [8]), 41%; in assay [4] (at 50.0 µM), 76.8% (active). In addition, the growth inhibition in assay [5] (setting [7]) was 10%; in assay [5] (setting [8]), 40%; in assay [5] (at 50.0 µM) it was 95.2% (active); in assay [6] (setting [7]) it was 27%; in assay [6] (setting [8]), 41%; in assay [6] (at 50.0 µM), 94.2% (active).
On to `CCCCCCCCCCCCCCSC(=NC)NC`, for which the growth inhibition in assay [1] (setting [7]) was 99% (active); in assay [1] (setting [8]) it was 99% (active); in assay [1] (at 50.0 µM) it was 99.5% (active); in assay [2] (setting [7]) it was 99% (active); in assay [2] (setting [8]), 99% (active); in assay [2] (at 50.0 µM) it was 99.8% (active). Besides, the growth inhibition in assay [3] (setting [7]) is 100% (active); in assay [3] (setting [8]) it was 99% (active); in assay [3] (at 50.0 µM) it was 99.5% (active); in assay [4] (setting [7]), 99% (active); in assay [4] (setting [8]), 99% (active); in assay [4] (at 50.0 µM), 98.9% (active). Moreover, the growth inhibition in assay [5] (setting [7]) is 99% (active); in assay [5] (setting [8]) it was 99% (active); in assay [5] (at 50.0 µM), 99.5% (active); in assay [6] (setting [7]) it was 98% (active); in assay [6] (setting [8]), 99% (active); in assay [6] (at 50.0 µM), 99.4% (active).
For `Cc1c2cc[n+](C)cc2c(C)c2c1sc1ccccc12`, the growth inhibition in assay [1] (setting [7]) was 21%; in assay [1] (setting [8]), 97% (active); in assay [1] (at 50.0 µM) it was 39.4%; in assay [2] (setting [7]), -2%; in assay [2] (setting [8]) it was 98% (active); in assay [2] (at 50.0 µM), 91.2% (active). In addition, the growth inhibition in assay [3] (setting [7]) is 18%; in assay [3] (setting [8]) it was 99% (active); in assay [3] (at 50.0 µM), 90.8% (active); in assay [4] (setting [7]) it was 4%; in assay [4] (setting [8]), 97% (active); in assay [4] (at 50.0 µM), 91.5% (active). Moreover, the growth inhibition in assay [5] (setting [7]) is 16%; in assay [5] (setting [8]) it was 99% (active); in assay [5] (at 50.0 µM), 92.7% (active); in assay [6] (setting [7]) it was 8%; in assay [6] (setting [8]), 97% (active); in assay [6] (at 50.0 µM) it was 91.5% (active).
On to `CCOc1c(N=Nc2ccccc2OC)c(C)nn1C(N)=S`, for which the growth inhibition was 6% in assay [1] (setting [7]); 24% in assay [1] (setting [8]); 8.85% in assay [1] (at 50.0 µM); -10% in assay [2] (setting [7]); 21% in assay [2] (setting [8]); 3.9% in assay [2] (at 50.0 µM). For the same compound, the growth inhibition in assay [3] (setting [7]) is -5%; in assay [3] (setting [8]) it was 41%; in assay [3] (at 50.0 µM), 9.1%; in assay [4] (setting [7]), -2%; in assay [4] (setting [8]), 3%; in assay [4] (at 50.0 µM) it was -20.6%. Besides, the growth inhibition is 1% in assay [5] (setting [7]); 14% in assay [5] (setting [8]); 22.9% in assay [5] (at 50.0 µM); -4% in assay [6] (setting [7]); 21% in assay [6] (setting [8]); 29.9% in assay [6] (at 50.0 µM).
